The list is not random: actives were taken first. Their share in the collection is about 1.6%.
hERG WT inh = KCNH2 (human, wildtype) channel inhibition; U2OS, BacMam KCNH2, thallium flux FluxOr; stronger effect = lower value; activity change, % at 1.84 µM; Q12809; 340,000 tested, 0.37% active;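 active = maximum activity change below -70%; inconclusive = maximum activity change between -70% and -50%; inactive = maximum activity change above -50%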; note: % is set by controls: 0 for no effect and ±100 for the full control effect
Target sequence (Q12809 whole entry, looked up): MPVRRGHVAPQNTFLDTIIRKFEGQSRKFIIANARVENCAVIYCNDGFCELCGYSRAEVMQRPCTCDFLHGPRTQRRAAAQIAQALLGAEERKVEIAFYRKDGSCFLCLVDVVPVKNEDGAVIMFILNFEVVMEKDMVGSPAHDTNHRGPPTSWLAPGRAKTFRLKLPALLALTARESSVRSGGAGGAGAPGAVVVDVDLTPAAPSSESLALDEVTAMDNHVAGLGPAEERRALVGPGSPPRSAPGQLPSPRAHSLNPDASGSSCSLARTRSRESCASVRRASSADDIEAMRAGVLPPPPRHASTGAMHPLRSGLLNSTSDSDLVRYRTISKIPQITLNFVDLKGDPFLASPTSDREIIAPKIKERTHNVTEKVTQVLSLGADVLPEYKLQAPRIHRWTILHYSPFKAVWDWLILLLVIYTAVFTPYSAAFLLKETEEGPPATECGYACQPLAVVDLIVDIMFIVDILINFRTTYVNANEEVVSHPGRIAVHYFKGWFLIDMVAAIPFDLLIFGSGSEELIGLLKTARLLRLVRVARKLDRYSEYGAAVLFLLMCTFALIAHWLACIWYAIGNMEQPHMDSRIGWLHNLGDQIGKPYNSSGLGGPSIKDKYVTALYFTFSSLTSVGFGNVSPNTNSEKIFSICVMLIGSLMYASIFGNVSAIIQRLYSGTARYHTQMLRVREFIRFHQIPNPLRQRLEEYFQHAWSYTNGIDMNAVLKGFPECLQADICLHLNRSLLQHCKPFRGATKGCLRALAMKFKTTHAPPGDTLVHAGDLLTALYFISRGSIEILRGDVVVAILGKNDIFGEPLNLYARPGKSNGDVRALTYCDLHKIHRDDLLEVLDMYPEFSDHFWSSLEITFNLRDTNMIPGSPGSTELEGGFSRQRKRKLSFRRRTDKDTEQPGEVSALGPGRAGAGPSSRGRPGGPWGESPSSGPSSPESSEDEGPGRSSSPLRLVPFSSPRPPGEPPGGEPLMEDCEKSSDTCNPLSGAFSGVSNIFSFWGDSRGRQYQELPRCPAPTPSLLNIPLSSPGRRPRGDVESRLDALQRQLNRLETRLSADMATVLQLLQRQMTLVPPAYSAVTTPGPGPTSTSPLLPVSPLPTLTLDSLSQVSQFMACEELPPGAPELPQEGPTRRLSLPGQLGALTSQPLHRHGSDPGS
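U2OS cells were transduced with wild-type KCNH2 virus (2.03 x 10^8 / mL) for 4 h at room temperature, then cultured overnight at 37 C. Thallium flux was read with FluxOr dye. Rate constants were normalized to DMSO controls.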
KCNH2 3.1 inh = KCNH2 3.1 (human) potassium channel inhibition | U2OS KCNH2 3.1, thallium flux FluxOr; stronger effect = lower value | activity change, % (tested at about 1.8 µM) | 340,000 tested, 0.95% active;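 active = maximum activity change below -70%; inconclusive = maximum activity change from -70% to -50%; inactive = maximum activity change above -50%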;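 note: thallium influx rate constant from kinetic fluorescence after stimulation buffer; % is set by controls: 0 for no effect and ±100 for the full control effect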
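We transduce U2OS cells with the mutant 3.1 virus, culture them overnight, load FluxOr with Red40 quencher for 45 min, then add stimulation buffer and read kinetically for 2 min to derive a normalized rate constant.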
gsp ag = activates gsp, the McCune-Albright syndrome mutation | gsp mutant cells, cAMP HTRF, 30 min | Potency, µM (doses to about 76.9 µM), for the others: at the top dose activation (cAMP increase), actives largely listed as activators | 340,000 tested, 0.13% active | AID 624287; active = well fitted activation curve with a large enough effect; inconclusive = small, poorly fitted or top-dose-only effect, or another doubt; inactive = no such curve, though single readings can be large or run the other way; cell line not stated here;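 note: phosphodiesterase inhibitor Ro 20-1724 added with compounds to block cAMP breakdown; potency is the fitted concentration of half-maximal effect; nearly all actives have a fitted effect of over 60% in size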
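Cells stably selected in G418 were plated at 2000/well, grown 16-24 hr, then given compounds in DMSO with the PDE inhibitor […] (300 uM solution added) for 30 min at 37C; cAMP was read by HTRF.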
gsp antag = antagonizes gsp, the McCune-Albright syndrome mutation; Potency, µM (titrated, usually from 76.9 µM), without a hit: at the top dose activity change, negative = inhibition, usual class: inhibitors; gsp-mutant cells, cAMP HTRF, 30 min; 340,000 tested, 0.4% active; AID 624288; calls by dose curve; cell line not stated here;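 note: intracellular cAMP measured with PDE inhibitor Ro 20-1724 present during compound exposure; potency is the fitted concentration of half-maximal effect; % is set by controls: 0 for no effect and ±100 for the full control effect; nearly all actives have a fitted effect of over 65% in size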
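Measurement of cellular cAMP by homogeneous time-resolved fluorescence following a 30 min compound exposure at 37C. The PDE inhibitor […] was present throughout; the assay buffer was DPBS with 0.05% BSA and 0.005% Tween 20.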
pAkt inh = blocks phosphorylation of Akt; activity change, % for hits at 50 µM; 360,000 tested, 0.32% active; Neuro2A IGF-stimulated pAkt S473 HTRF, 20 min; stronger effect = lower value; in the data active = activity change below about -80%; inconclusive = mostly about -51% to -80%; note: % is set by controls: 0 for no effect and ±100 for the full control effect
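Neuro2A cells (4,500/well, DMEM with 0.5% FBS) were treated with compound at a single 50 µM final concentration, stimulated with 6 nM IGF for 20 min at 37 °C, and lysed. Phospho-Akt Ser473 was read by HTRF as 665/615 ratio ×10^4.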
Glioma ERSR ind = ER stress response induction in glioma. Potency, µM, inactives show at the highest dose activation, hits mostly activators. U87-MG GRP78 promoter luciferase reporter, 16 h. 420,000 tested, 0.02% active; active = well fitted activation curve with a large enough effect; inconclusive = small, poorly fitted or top-dose-only effect; inactive = no such curve, though single readings can be large or run the other way; note: potency is the fitted concentration of half-maximal effect; series mostly up to about 76 µM; % of control where 0% means no effect; nearly all actives have a fitted effect of over 35% in size
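Stably transfected U87-MG human glioma cells carrying a GRP78-based luminescent sensor were seeded at 1000 cells/well, pin-dosed with compounds and incubated 16 h. Luciferase reagent was then added, and end-point luminescence was read after 10 min at room temperature.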
An asterisk follows results filed as active; i = inactive; ? = inconclusive; · = no result given; [ ] = dose if it differs, or a comment.

SMILES	hERG WT inh	KCNH2 3.1 inh	gsp ag	gsp antag	pAkt inh	Glioma ERSR ind
CC[C@]12CCCN3CCc4c(n(c5ccccc45)[C@@](O)(C(=O)OC)C1)[C@@H]32	-15	-103*	-21%	2%	i	2%
CC(=O)Nc1ccc(/C=C/c2sc3ccccc3[n+]2CCCCI)cc1	·	·	·	·	·	-4%
C[C@@]1(C(=O)O)NCCc2cc(O)c(O)cc21	·	·	·	·	·	-3%
CCCCCCCNC(=O)C1(CC2CC(c3ccccc3)=NO2)CCN(C(=O)c2ccccc2)CC1 (stereo not given)	-19	-37	2%	-22%	i	-4%
Cc1cc(C)cc(OCCCC(=O)O)c1	-1	-6	-29%	0%	-106%*	0%
COc1cc(CN2C(=O)CC[C@@H]3CN(Cc4ccccn4)CC[C@@H]32)cc(OC)c1OC	·	·	·	·	·	-4%
Cc1ccc(CNC(=O)COC(=O)C2CCN(S(=O)(=O)c3cccs3)CC2)cc1	1	5	?	35µM*	i	1%
O=Cc1ccc(O)cc1	·	·	·	·	·	-3%
O=[N+]([O-])c1ccc(OCC(O)CN2CCN(c3ccccc3F)CC2)cc1 (stereo not given)	-76*	-97*	28%	9%	i	-1%
COc1ccc(-n2c(CNC(=O)c3cccc4ccccc34)nnc2SC)cc1	·	·	·	·	·	-2%
Cc1c(C(=O)NCC2(N3CCOCC3)CCCCCC2)cnn1-c1nccc(-c2ccccc2F)n1	·	·	·	·	·	-1%
N#Cc1c2n(c3c(=O)n(CC(=O)c4ccc([N+](=O)[O-])cc4)cnc13)CCCCC2	-101*	-16	?	11%	i	-4%
Cc1noc(C)c1S(=O)(=O)Nc1c(C)n(C)n(-c2ccccc2)c1=O	-79*	-26	7%	5%	i	-2%
C=C1N(C)c2cc([N+](=O)[O-])c(N)cc2C1(C)C	-6	1	-11%[15.4 µM]	28µM*	i	-5%
Cc1nc2ccccc2nc1CN1CCOc2ccc(C(C)(O)COc3ccccc3)cc2C1 (stereo not given)	·	·	·	·	·	1%
CCc1cc2c(N3CCN(c4ccccc4)CC3)ncnc2s1	2	-4	-35%	50µM*	i	-10%
CC(C)(S)C(=O)NC(CS)C(=O)O (stereo not given)	·	·	·	·	·	-4%
CN(C)c1oc(/C=C/c2ccccc2)nc1C#N	-262*	-25	4%	-10%	i	6%
COc1ccc(C(=O)N2CCN(C3CCCCC3)CC2)cc1OC	-11	-75*	-9%	7%	i	-1%
CCN(Cc1ccncc1)Cc1ccc2c(c1)CN(C(=O)c1cccc3c(C)c(C)[nH]c13)CCO2	·	·	·	·	·	-6%
CCCCCCC(=O)O[C@@H]1CC[C@H]2[C@@H]3CCc4cc(O)ccc4[C@H]3CC[C@]12C	·	·	·	·	·	7%
c1cncc(OC2CCN(Cc3ccc4c(c3)CN(Cc3ccc5c(c3)OCCO5)CCO4)CC2)c1	·	·	·	·	·	-4%
CCCSc1nc2c(cnn2-c2ccc(C)c(C)c2)c(=O)[nH]1	4	-123*	5%	10%	i	-5%
CCOC(=O)c1oc2ccccc2c1COC(=O)CNC(=O)c1cccc(C)c1	-1	-80*	-18%	-10%	i	1%
CC(C)(C)NC(=O)Cn1c(SCC(N)=O)nc2ccccc21	-6	-89*	10%	9%	i	-5%
SMILES	hERG WT inh	KCNH2 3.1 inh	gsp ag	gsp antag	pAkt inh	Glioma ERSR ind
Cc1nccn1CC(O)COc1ccc([N+](=O)[O-])cc1 (stereo not given)	-5	-98*	13%	-10%	i	-3%
COc1cccc2[nH]c3c(Cl)ncnc3c12	-184*	0	0%	3%	i	-1%
COC(=O)C1CCN(Cc2ccc3c(c2)CN(C(=O)c2cc(C4CC4)on2)CCO3)CC1	·	·	·	·	·	0%
CC1CCCC(C)N1C(=O)COC(=O)Cc1ccc(Cl)cc1 (stereo not given)	-2	12	-22%	6%	i	-5%
Cc1cccc(OCC(=O)NCC(C)(C)N2CCOCC2)c1	14	-153*	?	-3%	i	-5%
O=C(NNC(=O)c1ccccc1O)c1ccc(S(=O)(=O)Nc2ccccc2)cc1	-88*	5	3%[15.4 µM]	3%	i	-6%
COc1ccc(C(=O)C2CCCN(Cc3cccn3-c3nccs3)C2)cc1OC (stereo not given)	-35	?	1%	11%	i	-7%
Cn1cc(C(=O)c2ccc(Cl)cc2Cl)cc1C(=O)N/N=C(\N)COc1ccc(Cl)cc1Cl	-1	-32	-41%	-1%	i	-8%
CCN(Cc1ccccc1)C(=O)CN1C(=O)NC(CC)(c2ccc(F)cc2)C1=O (stereo not given)	-83*	-3	-9%[15.4 µM]	-1%	i	2%
Cc1ccc(C)c(OC(=O)CN2C(=O)c3ccccc3C2=O)c1	-94*	2	-13%[15.4 µM]	-32%	i	-5%
COc1ccc(C)cc1NC(=O)c1sc2ncnc(N3CCN(c4ccccn4)CC3)c2c1C	-5	?	17%[15.4 µM]	?	i	-2%
O=C(N/N=C/c1cc(Cl)c(O)c(Cl)c1)c1cc2c(ccc3ccccc32)o1	2	-5	?	32µM*	i	4%
CC12C=C(/C=C/c3ccc(Br)cc3)C(C)(C1)C(c1ccc(Br)cc1)CC2=O (stereo not given)	·	·	·	·	·	-4%
CSc1nnc(CCCCCNC(=O)OC(C)(C)C)o1	-5	2	-19%[15.4 µM]	4%	i	-6%
Cc1cc(Cl)ccc1OCC(=O)NCC1Cc2cc(-c3cnccn3)ccc2O1 (stereo not given)	·	·	·	·	·	-5%
O=C(CSc1ccc2nnc(-c3ccncc3)n2n1)NCc1ccco1	-5	2	18µM*	10%	i	-6%
Cc1nc2ccc(F)cc2cc1C(=O)Nc1ccc(Cl)c(Cl)c1	-130*	4	?	3%	i	-2%
Cc1ccc(C)c(C(=O)NCCN(C)C)c1	-6	3	-34%	21%	-110%*	-1%
